Wnt act = Wnt/beta-catenin pathway activation; 300,000 compounds, 1.2% hits; Wnt/beta-catenin reporter cell assay, activator, plate reader; AID 743398; activation, % at 9.35 µM; in the data active = activation above about 30%, passing the limit was not always enough;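 also: 0% = neutral control wells and 100% = positive control wells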
esBAF inh = blocks esBAF chromatin remodeling in mouse ES cells; reporter increase, % at 12.5 µM; 350,000 compounds, 2% hits; Bmi1-luciferase knock-in reporter, 24 h; 100% = twice the neutral-well signal; in the data active = activation above about 40%;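 also: 0% = median of the plate's neutral control wells and 100% = double that signal; a rise in the Bmi1 reporter signal indicates esBAF inhibition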
MITF act = MITF TRPM1 promoter activation in melanoma cells | SK-MEL-5 TRPM1-promoter luciferase, 24 h; % of positive control, neutral wells = 0 | activation, % at 12.5 µM | 300,000 compounds, 0.75% hits;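 active = mean activation of at least 80% with every replicate also reaching 80%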;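 also: 0% = neutral control wells and 100% = parthenolide positive control wells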
GAA850 FXN act = activators of GAA850 frataxin (FXN) promoter. HEK293 lucGAA850 FXN promoter luciferase reporter, 24 h; percent of 10 µM SAHA response. activation, % at 6 µM. 360,000 compounds, 0.56% hits. AID 540364;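 active = activation above the average of all compounds screened plus 3 SD, cutoff fixed separately per campaign, cut at about 7.5% in these data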;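 also: 0% = DMSO wells and 100% = 10 µM SAHA wells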
GAA30 FXN cntr = activates GAA30 frataxin promoter, counter-screen for GAA850 activators | shares compounds with GAA850 FXN act | HEK293 lucGAA30 FXN promoter luciferase, 24 h; DMSO = 0%, 5 µM ipriflavone = 100% | activation, % at 6 µM | 1,900 compounds, 66% hits | AID 588350;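 active = mean activation above the mean of solvent-only control wells plus 3 SD, cut at about 22% in these data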;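 also: counterscreen of GAA850 promoter hits where activity marks nonselective or luminescence artifacts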
GAA850 confirm = GAA850 FXN promoter activation confirmation; activation, % at 6 µM; HEK293 lucGAA850 FXN promoter luciferase reporter, 24 h; 100% = activation by SAHA; AID 588351; 1,900 compounds, 86% hits; shares compounds with GAA850 FXN act;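 active = mean activation above a set limit taken from the primary screen, cut at about 8% in these data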;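 also: 0% = DMSO wells and 100% = 10 µM SAHA wells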
* hit, by the source's call; ? = inconclusive; / = no result shown. Compounds with a hit are over-represented: about 2.8% of the library has one in this group of screens.

SMILES	Wnt act	esBAF inh	MITF act	GAA850 FXN act	GAA30 FXN cntr	GAA850 confirm
COc1ccc(S(=O)(=O)N(C)C[C@H]2Oc3ccc(NC(=O)C4CCCCC4)cc3C(=O)N([C@@H](C)CO)C[C@H]2C)cc1	/	5	/	/	/	/
O=C(/C=C/c1ccc([N+](=O)[O-])cc1)c1ccccc(=O)c1O	-21	/	-67	9.5*	-101	-26
N#Cc1c(N)n(C2CCCCC2)c2nc3ccccc3nc12	/	-4	-14	8.1*	4	18*
Cc1ccc(S(=O)(=O)N[C@H]2CC[C@H](CCn3cc(C4CCCCC4)nn3)O[C@H]2CO)cc1	/	9	/	/	/	/
CNc1ccc(-c2cccc(C(C)=O)c2)cn1	29	34	/	4	/	/
CN1c2ccc(-c3cccc(C#N)c3)cc2[C@@H]2[C@@H](CCN2C(=O)c2ccc(F)cc2)[C@@H]1CO	/	2	/	/	/	/
CCCCCc1ccc(-c2nnc(N)s2)cc1	-1	?	35	7.8*	78*	21*
Cc1noc(C)c1NC(=O)NCC[C@H]1CC[C@H](NC(=O)Cc2cccnc2)[C@H](CO)O1	/	0	/	/	/	/
C[C@H](CO)N1C[C@H](C)[C@@H](CN(C)Cc2ccccc2)Oc2cc(C#CC3CC3)ccc2S1(=O)=O	/	-2	/	/	/	/
COc1ccc(N=c2oc3cc(O)ccc3cc2C(=O)NCC2CCCO2)c(OC)c1 (configuration not stated)	2	12	/	9.7*	5	18*
C[C@H](CO)N1C[C@H](C)[C@@H](CN(C)C(=O)C2CC2)Oc2cc(C#Cc3ccccn3)ccc2S1(=O)=O	/	4	/	/	/	/
CC(C)N=c1scc(-c2cccs2)n1/N=C/c1ccc(O)c(O)c1O	/	/	3	9.0*	49*	23*
Cc1nc2nc(-c3ccccc3)nn2c(C)c1C	3	37	26	7.6*	115*	41*
Cn1c(/C(C#N)=C(\O)c2cc(Cl)sc2Cl)nc2ccccc21	-1	10	-17	1	/	/
Clc1ccc(-n2nnc(-c3nccs3)n2)cc1Cl	?	6	41	5	/	/
O=C(Oc1ccccc1/C=C\C(=O)c1cc2ccccc2o1)c1ccccc1	53*	/	12	8.7*	111*	43*
O=C(Cn1ncc(Cl)c(Cl)c1=O)N1CCOCC1	7	/	-97	9.3*	11	7
CCC(=O)Nc1ccc2c(c1)OC[C@H](C)N(CC1CCCCC1)C[C@@H](C)[C@@H](OC)CN(C)C2=O	/	-5	/	/	/	/
CCN(C[C@H]1N[C@@](CC)(C(=O)OC)[C@H]2C(=O)N(Cc3ccccc3)C(=O)[C@@H]12)C(=O)Nc1ccc(OC)cc1	4	5	10	18*	47*	16*
CCOC(=O)c1nc2ccccc2c(=O)[nH]1	18	/	30	8.1*	69*	23*
Cc1cc(C)n(-c2cc(-n3nc(C)cc3C)ncn2)n1	/	1	/	0	/	/
O=C(CSc1nncs1)NCCNC(=O)CSc1nncs1	-4	-7	-3	2	/	/
O=C(CCCc1ccccc1)c1ccc2c(c1)OCCO2	-12	-84	-78	-17	/	/
COC(=O)[C@]1(C)N[C@H](CN(C)C(=O)Nc2ccccc2)[C@@H]2C(=O)N(Cc3ccccc3)C(=O)[C@@H]21	0	0	4	9.4*	22*	9.8*
CC1=NN(c2ccccc2)C(=O)/C1=C\C=C\c1ccccc1	0	/	/	8.6*	19	14*
SMILES	Wnt act	esBAF inh	MITF act	GAA850 FXN act	GAA30 FXN cntr	GAA850 confirm
O=C(CN1CCOCC1)N/N=C/C(Br)=C\c1ccccc1	-1	/	10	3	/	/
COc1cc(NC(=O)Cn2ncc(Cl)c(Cl)c2=O)c(C)cc1[N+](=O)[O-]	0	/	-103	12*	-82	-18
C(=NOCc1ccccc1)c1ccncc1	8	38	57	2	/	/
N/C(=N\OC(=O)COc1ccc(Cl)cc1)c1cccnc1	5	/	1	6	/	/
C/C=C/c1cnc2c(c1)C(=O)N([C@@H](C)CO)C[C@H](C)[C@H](CN(C)S(=O)(=O)c1ccccc1F)O2	/	1	/	/	/	/
C[C@H](CO)N1C[C@H](C)[C@@H](CN(C)S(=O)(=O)c2cccs2)Oc2ccc(NS(=O)(=O)c3ccc(Cl)cc3)cc2C1=O	/	0	/	/	/	/
Cc1ccc(C)c(OCc2cc(C(=O)N3CCNC(=O)C3)no2)c1	4	3	13	1	/	/
COc1cccc(C(=O)Nc2ccc3c(c2)OC[C@H](C)N(CC2CC2)C[C@@H](C)[C@H](OC)CN(C)C3=O)c1	/	-4	/	/	/	/
Cc1cc(-c2cc(C(=O)NCc3ccccc3)on2)nc(S(C)(=O)=O)n1	2	6	-24	9.7*	50*	26*
COCC(=O)Nc1ccc2c(c1)C(=O)N(C)C[C@H](OC)[C@H](C)CN(C(=O)NC(C)C)[C@@H](C)CO2	/	-2	/	/	/	/
CO[C@H]1CC[C@@H]2CCN(C)C(=O)[C@@H](C)N(C)C(=O)c3cccc(C#N)c3OC[C@H]1O2	/	-2	/	/	/	/
CC(C)(C)OC(=O)CC(S(=O)(=O)c1ccccc1)S(=O)(=O)c1ccccc1	0	0	/	18*	-20	42*
Cc1cc(/C=C2/C(=O)N(C)C(=S)N2C)c(C)n1C1CC1	-1	10	68	5	/	/

Screening results: PubChem BioAssay, several laboratories
